# Records with an inconclusive call do not appear. A call without a number means that no potency is given here. The source made the active and inactive calls. Unless noted, the call rests on the fitted dose curve; in most records, active means well fitted curve in the direction sought with a large enough effect; inconclusive means small, poorly fitted or top-dose-only effect, or another doubt; inactive means no such curve, though single readings can be large; an effect the other way counts as inactive or inconclusive.
# Key:
# [1] = AP1 Signaling Pathway (AID 357; active means well fitted curve in either direction with a large enough effect, not every such curve was filed as active;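 further: ME-180 reporter cells stimulated with EGF at its EC50 level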)
# Method in brief: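 Beta-lactamase reporter under AP-1 response element, ME-180 background. Stimulus: EC50 EGF. Compound exposure 5 h, 37 °C. Detection: CCF4, 2.5 h RT, 460/530 nm. Values: AC50 from titration.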
# [2] = target: Cytochrome P450 1A2 (Homo sapiens) (UniProt P05177); assay: p450-cyp1a2 (AID 410; calls by dose curve)
# Cytochrome P450 1A2 (Homo sapiens), sequence (P05177 whole entry, looked up): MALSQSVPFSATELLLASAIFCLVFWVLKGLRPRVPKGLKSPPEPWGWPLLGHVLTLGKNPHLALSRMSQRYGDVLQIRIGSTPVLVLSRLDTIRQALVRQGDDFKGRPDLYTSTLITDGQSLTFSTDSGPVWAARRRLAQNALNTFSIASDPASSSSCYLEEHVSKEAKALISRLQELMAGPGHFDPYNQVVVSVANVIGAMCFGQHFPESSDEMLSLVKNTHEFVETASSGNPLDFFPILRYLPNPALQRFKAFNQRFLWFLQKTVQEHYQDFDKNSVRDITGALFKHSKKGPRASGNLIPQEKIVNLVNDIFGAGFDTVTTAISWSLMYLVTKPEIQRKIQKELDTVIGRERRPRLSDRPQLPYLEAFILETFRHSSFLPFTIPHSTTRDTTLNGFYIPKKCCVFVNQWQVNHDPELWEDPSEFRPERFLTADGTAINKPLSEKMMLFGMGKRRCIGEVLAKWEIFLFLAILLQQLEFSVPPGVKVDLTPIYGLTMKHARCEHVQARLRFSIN
# Method in brief: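 Human CYP1A2 (20nM) demethylated Luciferin-ME at its Km (100uM) in 100mM KPO4. After 10 min compound preincubation, NADPH regeneration ran the reaction 60 min at room temperature. Luciferin was read by luminescence, normalized to 57 uM furafylline.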
# [3] = NFAT Signaling Pathway (AID 444; active means well fitted curve in either direction with a large enough effect, not every such curve was filed as active;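 further: carbachol stimulus at about its EC50 of 1 µM final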); settings: Jurkat NFAT-bla M1, carbachol, beta-lactamase ratio, 5 h; at 17.2 µM (top of the series) unless noted
# Method in brief: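 Jurkat cells carrying an NFAT-driven β-lactamase reporter and co-transfected muscarinic M1 receptor were treated with compound plus carbachol (1 uM final, an EC50 level) for 5 h at 37 °C. CCF4 loading followed for 1 h at RT; 460/530 nm ratio gave %activity.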
# [4] = Stat Signaling Pathway (AID 446; active means well fitted curve in either direction with a large enough effect, not every such curve was filed as active;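 further: ME-180 cervical cancer cells given 40 pM IL-6 alongside compound; SIE-controlled beta-lactamase reporter measured as 460/530 nm FRET emission ratio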)
# Method in brief: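 ME-180 cells carrying a SIE-driven beta-lactamase reporter are stimulated with 40 pM IL-6 for 5 h at 37C in the presence of compound. The 460/530 nm FRET substrate ratio is read after 2.5 h at RT. Data are normalised to 300 pM IL-6 and to 125 nM JAK inhibitor controls.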
# [5] = target: Glucocorticoid receptor (Homo sapiens) (UniProt P04150); assay: GR-GFP Redistribution (AID 450;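 active means compounds whose dose series gives a full or clear partial fitted curve of increased nuclear translocation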; further: potency means the concentration at half of the fitted maximal effect); settings: U2OS GR-GFP nuclear translocation, laser cytometry, 2 h
# Glucocorticoid receptor (Homo sapiens), sequence (P04150 whole entry, looked up, the tested form may be a part): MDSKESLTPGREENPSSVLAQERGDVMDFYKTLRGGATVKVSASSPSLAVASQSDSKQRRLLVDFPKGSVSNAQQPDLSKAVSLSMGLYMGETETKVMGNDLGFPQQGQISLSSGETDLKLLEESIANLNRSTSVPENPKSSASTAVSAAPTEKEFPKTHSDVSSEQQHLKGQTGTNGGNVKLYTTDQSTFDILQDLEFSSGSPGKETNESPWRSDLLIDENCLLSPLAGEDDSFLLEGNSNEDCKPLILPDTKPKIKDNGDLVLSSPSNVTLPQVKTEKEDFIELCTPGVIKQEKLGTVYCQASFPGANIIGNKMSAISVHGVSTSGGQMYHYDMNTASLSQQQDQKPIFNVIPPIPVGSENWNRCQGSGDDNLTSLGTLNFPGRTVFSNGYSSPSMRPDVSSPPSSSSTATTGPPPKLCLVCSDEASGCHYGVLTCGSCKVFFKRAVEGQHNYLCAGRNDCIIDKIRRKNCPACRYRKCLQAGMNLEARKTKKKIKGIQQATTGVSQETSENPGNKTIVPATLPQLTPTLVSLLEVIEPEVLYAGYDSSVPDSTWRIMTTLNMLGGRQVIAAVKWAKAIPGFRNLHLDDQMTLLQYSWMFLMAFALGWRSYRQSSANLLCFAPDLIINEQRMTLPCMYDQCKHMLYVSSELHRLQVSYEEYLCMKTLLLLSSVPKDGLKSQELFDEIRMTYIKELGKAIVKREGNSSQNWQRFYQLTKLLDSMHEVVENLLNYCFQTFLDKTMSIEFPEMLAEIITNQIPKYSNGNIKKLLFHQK
# [6] = target: Glucocorticoid receptor (Homo sapiens) (UniProt P04150); assay: GR-EFC Redistribution (AID 451; calls by dose curve; further: potency means the concentration at half of the fitted maximal effect); settings: CHO-K1 GR-EFC translocation, beta-gal luminescence, 2 h
# Method in brief: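 CHO-K1 cells stably expressing nuclear-localized β-gal enzyme acceptor and GR fused C-terminally to the enzyme donor fragment; ligand-driven nuclear translocation restores β-gal by complementation. Compounds titrated up to 46 uM final, 2 h at 37 °C; luminescence read.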
# [7] = target: Mitogen-activated protein kinase 10 (Mus musculus) (UniProt Q61831); assay: JNK3 AlphaScreen Assay (AID 530; active means well fitted curve in either direction with a large enough effect, not every such curve was filed as active;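 further: kinase came from lysate of stimulated human HepG2 cells; signal reports phosphorylation of biotinylated GST-cJun 1-79 at Ser73 with 10 µM ATP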)
# Method in brief: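 JNK3 came from HepG2 lysates pre-activated with IL-1beta and TNF-alpha and phosphorylated biotinylated GST-cJun (1-79) at 10 uM ATP, pH 7.6, room temperature. Compounds were titrated. AlphaScreen signal used anti-phospho-cJun (Ser73) antibody.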
# [8] = target: 3',5'-cyclic-AMP phosphodiesterase 4B (Homo sapiens) (UniProt Q07343); assay: qHTS Assay for Inhibitors of PDE-IV (AID 607; active means well fitted activation curve with a large enough effect in the main read-out, with a control signal flat, not every such curve was filed as active)
# 3',5'-cyclic-AMP phosphodiesterase 4B (Homo sapiens), sequence (Q07343 whole entry, looked up): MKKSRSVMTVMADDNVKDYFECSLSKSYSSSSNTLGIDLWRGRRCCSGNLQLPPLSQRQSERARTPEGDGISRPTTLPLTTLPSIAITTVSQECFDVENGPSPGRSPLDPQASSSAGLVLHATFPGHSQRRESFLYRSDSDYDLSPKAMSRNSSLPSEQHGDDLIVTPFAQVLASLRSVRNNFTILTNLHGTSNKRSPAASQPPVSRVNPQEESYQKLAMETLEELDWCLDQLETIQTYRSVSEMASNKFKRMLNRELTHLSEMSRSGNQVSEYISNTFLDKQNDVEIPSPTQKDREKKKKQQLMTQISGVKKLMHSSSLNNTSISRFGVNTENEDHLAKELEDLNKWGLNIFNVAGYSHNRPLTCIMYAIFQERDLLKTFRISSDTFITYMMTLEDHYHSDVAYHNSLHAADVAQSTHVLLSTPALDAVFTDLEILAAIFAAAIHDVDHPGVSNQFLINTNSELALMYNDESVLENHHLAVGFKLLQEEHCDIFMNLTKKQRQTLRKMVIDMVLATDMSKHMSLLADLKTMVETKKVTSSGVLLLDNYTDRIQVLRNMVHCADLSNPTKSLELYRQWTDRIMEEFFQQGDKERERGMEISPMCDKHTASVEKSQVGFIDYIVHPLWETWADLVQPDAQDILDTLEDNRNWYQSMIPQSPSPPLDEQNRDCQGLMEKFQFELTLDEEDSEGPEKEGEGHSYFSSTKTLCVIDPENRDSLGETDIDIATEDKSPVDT
# Method in brief: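 HEK293 ACTOne cells with CNG channel (1000/well), endogenous PDE4; membrane potential dye, compounds up to 22.9 uM final. Fluorescence Ex 535/Em 590; RO 20-1724 (100 uM final) as reference.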
# [9] = qHTS Assay for Lipid Storage Modulators (AID 1519; calls by dose curve); settings: Drosophila S3 cells, BODIPY lipid droplet/cell ratio, laser cytometry, cells loaded with oleic acid; for activity change, negative = inhibition: at 25.7 µM (top of the series)
# Method in brief: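 Cells seeded at 5,000 per well were treated with compounds over a concentration series and loaded with oleic acid (400 uM, as added). Lipid droplet fluorescence (488 nm excitation, 500-530 nm channel) was read by laser-scanning cytometry and normalized to 20 uM Triacsin C.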
# [10] = target: ATP-dependent 6-phosphofructokinase (Trypanosoma brucei brucei) (UniProt O15648); assay: qHTS Assay to Find Inhibitors of T. brucei phosphofructokinase: hit validation (AID 492961);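 further: luminescence reports ADP formed as PFK phosphorylates fructose-6-phosphate with ATP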
# ATP-dependent 6-phosphofructokinase (Trypanosoma brucei brucei), sequence (O15648 whole entry, looked up): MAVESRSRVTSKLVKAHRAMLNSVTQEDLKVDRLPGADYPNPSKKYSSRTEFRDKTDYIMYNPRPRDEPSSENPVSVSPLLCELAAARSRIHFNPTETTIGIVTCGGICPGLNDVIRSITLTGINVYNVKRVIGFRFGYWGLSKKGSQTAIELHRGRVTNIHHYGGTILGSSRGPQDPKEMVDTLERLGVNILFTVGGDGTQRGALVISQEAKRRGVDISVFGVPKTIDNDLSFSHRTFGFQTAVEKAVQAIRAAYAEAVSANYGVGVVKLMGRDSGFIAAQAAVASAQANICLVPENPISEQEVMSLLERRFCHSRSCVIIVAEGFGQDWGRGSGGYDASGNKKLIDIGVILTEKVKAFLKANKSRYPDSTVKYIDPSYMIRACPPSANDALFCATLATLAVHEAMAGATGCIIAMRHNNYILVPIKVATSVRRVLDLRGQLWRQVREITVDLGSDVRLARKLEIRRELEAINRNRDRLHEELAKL
# Method in brief: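 Reaction: 0.1 M triethanolamine pH 8.0, 5 mM MgCl2, F6P 0.5 mM, ATP 0.1 mM, PFK 1.25 nM, 45 min RT. Read-out: ADP-Glo luminescence. Analysis: concentration-response fits, classed by r2 and efficacy.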
# [11] = target: Luciferin 4-monooxygenase (Photinus pyralis) (UniProt P08659); assay: Biochemical firefly luciferase enzyme assay for NPC (AID 624030);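 further: purified P. pyralis luciferase at 10 nM with luciferin and ATP substrate; nearly all actives have a fitted effect of over 70% in size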
# Luciferin 4-monooxygenase (Photinus pyralis), sequence (P08659 whole entry, looked up): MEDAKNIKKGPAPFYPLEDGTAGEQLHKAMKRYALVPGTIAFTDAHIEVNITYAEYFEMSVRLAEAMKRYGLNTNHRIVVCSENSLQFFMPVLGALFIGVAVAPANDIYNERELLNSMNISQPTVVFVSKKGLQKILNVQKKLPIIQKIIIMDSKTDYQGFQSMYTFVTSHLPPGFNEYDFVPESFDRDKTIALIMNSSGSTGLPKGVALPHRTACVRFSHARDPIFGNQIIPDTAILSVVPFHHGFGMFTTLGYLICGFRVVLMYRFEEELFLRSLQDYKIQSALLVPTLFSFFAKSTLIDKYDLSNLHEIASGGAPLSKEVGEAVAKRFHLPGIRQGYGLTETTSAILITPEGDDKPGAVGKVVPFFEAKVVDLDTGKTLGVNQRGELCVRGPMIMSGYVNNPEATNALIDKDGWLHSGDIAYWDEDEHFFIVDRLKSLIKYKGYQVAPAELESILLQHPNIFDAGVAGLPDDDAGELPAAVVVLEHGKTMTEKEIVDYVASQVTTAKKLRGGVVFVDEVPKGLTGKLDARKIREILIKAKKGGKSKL
# Method in brief: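 Counter-screen for direct inhibition of the luciferase enzyme by approved-drug library compounds, run at 10 nM enzyme in 50 mM Tris acetate (final). Luminescence was read within 5 min of enzyme-buffer addition and normalized to PTC124 versus DMSO (0%).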
# [12] = S16 Schwann cell PMP22 intronic element firefly luciferase assay (AID 624032); further: nearly all actives have a fitted effect of over 30% in size
# Method in brief: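 Rat S16 Schwann cells stably carrying a PMP22 intronic element-driven Fluc reporter were seeded overnight, then exposed to compounds for 24 h at 37 °C. Luminescence was normalized to PTC124 (positive control) and DMSO (0% activity).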
# [13] = qHTS profiling for inhibitors of Plasmodium falciparum proliferation (AID 504749); further: nearly all actives have a fitted effect of over 60% in size; settings: P. falciparum in erythrocytes, SYBR Green DNA, 72 h
# Method in brief: (§1)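 P. falciparum-infected erythrocytes (0.3% parasitemia, 2.5% hematocrit final) were exposed to compounds for 72 h at 37 C in 5% CO2, then lysed with SYBR Green buffer overnight at room temperature; parasite DNA fluorescence was normalized to artemisinin and DMSO controls.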
# [14] = tested on: CP191; assay: as above; settings: P. falciparum in erythrocytes, SYBR Green DNA, 72 h; series mostly up to 12.8 µM
# Method in brief: as §1
# [15] = tested on: CP217; assay: as above; settings: P. falciparum in erythrocytes, SYBR Green DNA, 72 h; series mostly up to 12.8 µM
# Method in brief: as §1
# [16] = tested on: CP250; assay: as above; settings: P. falciparum in erythrocytes, SYBR Green DNA, 72 h; series mostly up to 12.8 µM
# Method in brief: as §1
# [17] = tested on: CP256; assay: as above; settings: P. falciparum in erythrocytes, SYBR Green DNA, 72 h; series mostly up to 12.8 µM
# Method in brief: as §1
# [18] = tested on: FAB9; assay: as above; settings: P. falciparum in erythrocytes, SYBR Green DNA, 72 h; series mostly up to 12.8 µM
# Method in brief: as §1
# [19] = tested on: JCK; assay: as above; settings: P. falciparum in erythrocytes, SYBR Green DNA, 72 h; series mostly up to 12.8 µM
# Method in brief: as §1
# [20] = target: Ubiquitin carboxyl-terminal hydrolase 1 (Homo sapiens) (UniProt O94782); assay: Inhibitors of USP1/UAF1: Pilot qHTS (AID 504865);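 further: rhodamine fluorescence freed from ubiquitin-rhodamine substrate followed over time; top concentration of the series differs between compounds; nearly all actives have a fitted effect of over 35% in size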
# Ubiquitin carboxyl-terminal hydrolase 1 (Homo sapiens), sequence (O94782 whole entry, looked up): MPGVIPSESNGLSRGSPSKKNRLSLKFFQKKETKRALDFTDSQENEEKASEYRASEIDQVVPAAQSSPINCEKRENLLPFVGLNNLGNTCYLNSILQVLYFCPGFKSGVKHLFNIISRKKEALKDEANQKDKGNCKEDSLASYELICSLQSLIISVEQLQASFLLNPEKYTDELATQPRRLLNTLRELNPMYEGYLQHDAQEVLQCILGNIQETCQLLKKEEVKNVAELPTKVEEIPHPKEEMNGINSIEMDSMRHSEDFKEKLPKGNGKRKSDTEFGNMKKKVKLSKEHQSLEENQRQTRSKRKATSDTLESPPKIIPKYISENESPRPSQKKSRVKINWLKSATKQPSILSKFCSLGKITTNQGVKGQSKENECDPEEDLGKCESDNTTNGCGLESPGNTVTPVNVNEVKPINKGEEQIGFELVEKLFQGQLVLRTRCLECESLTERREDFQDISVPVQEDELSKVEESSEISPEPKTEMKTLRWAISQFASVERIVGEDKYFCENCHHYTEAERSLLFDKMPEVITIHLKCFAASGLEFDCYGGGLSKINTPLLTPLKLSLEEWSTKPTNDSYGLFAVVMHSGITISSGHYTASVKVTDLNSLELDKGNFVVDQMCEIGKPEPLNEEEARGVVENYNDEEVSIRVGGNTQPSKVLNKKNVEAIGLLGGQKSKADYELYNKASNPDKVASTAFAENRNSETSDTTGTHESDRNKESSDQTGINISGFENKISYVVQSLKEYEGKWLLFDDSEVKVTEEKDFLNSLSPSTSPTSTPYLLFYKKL
# Method in brief: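 Deubiquitinase activity followed as kinetic rhodamine fluorescence release from 150 nM Ub-Rho. 1 nM USP1/UAF1 with compound, after 15 min room-temperature preincubation, in HEPES pH 7.8 buffer containing TCEP, EDTA, BSA and Tween-20.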
# [21] = measured here: cell count channel max response
# [22] = measured here: lipid channel max response
# [23] = at 12.8 µM (top of the series), parasite line A
# [24] = at 12.8 µM (top of the series), parasite line B
structure (smiles),measurement,setting,value
CO[C@]1(NC(=O)C2SC(=C(C(N)=O)C(=O)O)S2)C(=O)N2C(C(=O)O)=C(CSc3nnnn3C)CS[C@H]21 (stereo partly specified),outcome,[1],inactive
same,Potency,[2],inactive
same,"activity change, negative = inhibition",[3],13.4% (inactive)
same,outcome,[4],inactive
same,Potency,[5],> 20.6 µM (inactive)
same,Potency,[6],> 20.6 µM (inactive)
same,Potency,[7],inactive
same,outcome,[8],inactive
same,"activity change, negative = inhibition",[9],0.935% (inactive)
same,max response,[9]; [21],0.185%
same,max response,[9]; [22],1.63%
same,outcome,[10],inactive
same,Potency,[11],inactive
same,Potency,[12],inactive
same,"activity, negative = inhibition",[13]; [23],-5.23% (inactive)
same,"activity, negative = inhibition",[13]; [24],-0.327% (inactive)
same,Potency,[14],inactive
same,Potency,[15],inactive
same,Potency,[16],inactive
same,Potency,[17],inactive
same,Potency,[18],inactive
same,Potency,[19],inactive
CN(C)CCCO[C@H]1[C@@H]2OC(C)(C)O[C@@H]2O[C@@H]1[C@H](O)CO,outcome,[1],inactive
same,Potency,[2],inactive
same,"activity change, negative = inhibition",[3],-2.11% (inactive)
same,outcome,[4],inactive
same,Potency,[5],> 20.6 µM (inactive)
same,Potency,[6],> 20.6 µM (inactive)
same,Potency,[7],inactive
same,outcome,[8],inactive
same,"activity change, negative = inhibition",[9],0.679% (inactive)
same,max response,[9]; [21],-1.4%
same,max response,[9]; [22],-0.368%
same,Potency,[20],inactive
O=C(O)[C@@H]1CCCNC1,outcome,[1],inactive
same,Potency,[2],inactive
same,"activity change, negative = inhibition",[3],-10.3% (inactive)
same,outcome,[4],inactive
same,Potency,[5],> 20.6 µM (inactive)
same,Potency,[6],> 20.6 µM (inactive)
same,Potency,[7],inactive
same,outcome,[8],inactive
same,"activity change, negative = inhibition",[9],-1.28% (inactive)
same,max response,[9]; [21],-8.86%
same,max response,[9]; [22],-11.3%
same,Potency,[20],inactive
C[C@@H]1C(=O)O[C@@H]2C[C@]34[C@H]5C[C@@H](C(C)(C)C)[C@@]36[C@@H](OC(=O)[C@@H]6O)O[C@@]4(C(=O)O5)[C@@]12O,outcome,[1],inactive
same,Potency,[2],inactive
same,"activity change, negative = inhibition",[3],0.0686% (inactive)
same,outcome,[4],inactive
same,Potency,[5],> 20.6 µM (inactive)
same,Potency,[6],> 20.6 µM (inactive)
same,Potency,[7],inactive
same,"activity change, negative = inhibition",[9],-0.102% (inactive)
same,max response,[9]; [21],-9.92%
same,max response,[9]; [22],-6.41%
same,Potency,[20],inactive
CN1C(=O)C[C@H](c2ccccc2)C1=O,outcome,[1],inactive
same,Potency,[2],inactive
same,"activity change, negative = inhibition",[3],35.9% (inactive)
same,outcome,[4],inactive
same,Potency,[5],> 20.6 µM (inactive)
same,Potency,[6],> 20.6 µM (inactive)
same,Potency,[7],inactive
same,outcome,[8],inactive
same,"activity change, negative = inhibition",[9],0.325% (inactive)
same,max response,[9]; [21],-28%
same,max response,[9]; [22],-25.7%
same,outcome,[10],inactive
same,Potency,[20],inactive
same,Potency,[11],inactive
same,Potency,[12],inactive
same,"activity, negative = inhibition","[13]; at 28.7 µM (top of the series), parasite line B",-2.97% (inactive)
same,Potency,[14],inactive
same,Potency,[15],inactive
same,Potency,[16],inactive
same,Potency,[17],inactive
same,Potency,[18],inactive
same,Potency,[19],inactive
C=CCN1C(=CCO)[C@H]2C[C@H]3[C@@H]1CC[C@@]31c3ccccc3N3C=C4[C@@H]5N(/C=C/2[C@H]31)c1ccccc1[C@]51CC[C@H]2[C@H]1C[C@@H]4/C(=C/CO)N2CC=C,outcome,[1],inactive
same,Potency,[2],inactive
same,"activity change, negative = inhibition",[3],-23.2% (inactive)
same,outcome,[4],inactive
same,Potency,[5],> 20.6 µM (inactive)
same,Potency,[6],> 20.6 µM (inactive)
same,Potency,[7],inactive
same,outcome,[8],inactive
same,"activity change, negative = inhibition",[9],0.271% (inactive)
same,max response,[9]; [21],-16.1%
same,max response,[9]; [22],-15.8%
same,outcome,[10],inactive
same,Potency,[11],inactive
same,Potency,[12],inactive
same,"activity, negative = inhibition",[13]; [23],1.83% (inactive)
same,"activity, negative = inhibition",[13]; [24],0.223% (inactive)
same,Potency,[14],inactive
same,Potency,[15],inactive
same,Potency,[16],inactive
same,Potency,[17],inactive
same,Potency,[18],inactive
same,Potency,[19],inactive

# From PubChem BioAssay (NCATS)
